Assay [1] in a line: hESC survival regulators, cell-based (AID 493140; call rule not given here;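 further: cells exposed to compounds for four days before counting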). The settings on record: human embryonic stem cell survival screen; stronger effect = higher value.
The nature of assay [2]: liver-stage malaria parasite growth inhibition, primary screen, cell-based, HepG2, luciferase luminescence, HepG2 viability (AID 624349).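 Further: 100% = mean of DMSO negative control wells on the same plate.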 The settings on record: P. berghei liver stage in HepG2, luciferase luminescence, concentration not given here; parasite load remaining: stronger effect = lower value; viability: measured here: HepG2 viability without parasites.
Assay [3] concerns the target 6-phosphogluconate dehydrogenase, decarboxylating (Homo sapiens) (UniProt P52209). Nature of the assay: 6PGD enzyme inhibitors, primary screen, biochemical, human, recombinant enzyme, NADPH absorbance (AID 1159550;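 active means at least 20% inhibition of 6-phosphogluconate dehydrogenase activity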). The settings on record: recombinant 6PGD, NADPH absorbance 341 nm; at 10 µM; stronger effect = higher value.
Assay [4] can be described thus: differential killing of epithelial or mesenchymal cells, primary screen, imaging, PC-3E GFP, TEM4-18 mCherry, co-culture (AID 1345086;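 active means compounds killing one labelled cell type while sparing the other, by normalised counts and ratio limits, not self-fluorescent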;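 on all read-outs here: cells exposed to compound for 72 h before imaging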;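 on red/green cell ratio (normalised): normalised mesenchymal count divided by normalised epithelial count so high means epithelial killing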). The settings on record: imaging cell counts, at 1 µM; for red/green cell ratio (normalised): actives lie on both sides, counts scaled to control wells, 1 = unselective.
Assay [5] is described as follows: sensitizers of A549 cells to miR-34 induction, primary screen, imaging, A549 dox-inducible miR-34, nuclei and caspase counts (AID 1347080;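 active means compounds whose cell count with miR-34 switched on is under 0.7 times the count with it off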). Particulars: A549 miR-34 inducible, Hoechst nuclei count, 48 h.
Assay [6] has as its target Mitogen-activated protein kinase 7 (Homo sapiens) (UniProt Q13164). Nature of the assay: ERK5 transactivation activators in reporter cells, primary screen, cell-based, HTS (AID 1508626;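 active means luciferase signal above three times the same-plate solvent-only control wells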;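 further: luciferase driven by Gal4-ERK5 fusion binding five Gal4 sites before minimal TATA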). Particulars: HeLa Gal4-ERK5 transactivation, 18 h, at 5 µM, stronger effect = higher value.
Assay [7] can be described thus: polyglutamine-triggered caspase-3 activation inhibitors, cell-based (AID 1583). The settings on record: polyglutamine-induced caspase-3 activation, cell assay; stronger effect = higher value;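 tested at 10 µM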.
Assay [8] in a line: suppressors of polyQ aggregation in yeast, 75Q-TubU reporter (AID 1593). The settings on record: Yeast 75Q polyglutamine aggregation reporter.
The nature of assay [9]: rescue of polyQ-huntingtin neuronal dysfunction in worms, whole organism, C. elegans mechanosensory neurons, N-terminal huntingtin (AID 1599). The settings on record: touch response, stronger effect = higher value.
A short description of assay [10]: inhibitors of mitochondrial cytochrome c release, biochemical, purified mitochondria (AID 1603).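 Further: mouse liver mitochondria challenged with calcium chloride; signal normalized to the plate average as 100%.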 The settings on record: stronger effect = lower value.
Assay [11] can be described thus: inhibitors of polyQ protein aggregation (AID 1604). Particulars: polyglutamine-induced protein aggregation inhibition assay; stronger effect = higher value; tested at 2.5 µM.
The nature of assay [12]: enhancers of glutamate uptake in motor neurons, MN-1 cell line (AID 1612).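 Further: tested at 1 µM final; 0% = mean of DMSO vehicle wells on each plate; positive means more glutamate uptake than control and negative means less.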 The settings on record: MN-1 motor neuron cells, stronger effect = higher value.
Assay [13] is described as follows: reducers of polyQ inclusions in PC12 cells, cell-based, NGF-treated PC12, GFPQ80 (AID 1614).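 Further: lower means fewer inclusions and 0 means no inclusions at all.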 Particulars: PC12 NGF-treated GFP-polyQ80 inclusion reduction.
A short description of assay [14]: suppressors of polyglutamine aggregation in yeast, 75Q-TubH (AID 1616). The settings on record: S. cerevisiae 75Q-TubH polyglutamine aggregation suppression; stronger effect = higher value.
Assay [15] can be described thus: survival rescue of mitochondrial mutant cells in low glucose, primary screen, MELAS cybrids, Rieske KO mouse fibroblasts, CellTiter-Glo (AID 1508586;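 active means mean z-score across replicates of 1.96 or higher in either the MELAS or the Rieske mutant cell line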;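 further: z relative to plate mean and SD of compound and empty wells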). (ATP-based viability assays read luminescence as a measure of living cells.)
For assay [16], the target named is NAD(+) hydrolase SARM1 (Homo sapiens) (UniProt Q6SZW1). In words: SARM1 TIR NADase inhibitors, cell lysate, NAD-Glo luminescence (AID 1508614;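 active means compound whose remaining NAD level is above about 45 nM, limit read from the data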). Particulars: SAM-TIR HEK293T lysate NADase, at 1 µM, stronger effect = higher value.
NAD(+) hydrolase SARM1 (Homo sapiens), sequence (Q6SZW1 whole entry, looked up): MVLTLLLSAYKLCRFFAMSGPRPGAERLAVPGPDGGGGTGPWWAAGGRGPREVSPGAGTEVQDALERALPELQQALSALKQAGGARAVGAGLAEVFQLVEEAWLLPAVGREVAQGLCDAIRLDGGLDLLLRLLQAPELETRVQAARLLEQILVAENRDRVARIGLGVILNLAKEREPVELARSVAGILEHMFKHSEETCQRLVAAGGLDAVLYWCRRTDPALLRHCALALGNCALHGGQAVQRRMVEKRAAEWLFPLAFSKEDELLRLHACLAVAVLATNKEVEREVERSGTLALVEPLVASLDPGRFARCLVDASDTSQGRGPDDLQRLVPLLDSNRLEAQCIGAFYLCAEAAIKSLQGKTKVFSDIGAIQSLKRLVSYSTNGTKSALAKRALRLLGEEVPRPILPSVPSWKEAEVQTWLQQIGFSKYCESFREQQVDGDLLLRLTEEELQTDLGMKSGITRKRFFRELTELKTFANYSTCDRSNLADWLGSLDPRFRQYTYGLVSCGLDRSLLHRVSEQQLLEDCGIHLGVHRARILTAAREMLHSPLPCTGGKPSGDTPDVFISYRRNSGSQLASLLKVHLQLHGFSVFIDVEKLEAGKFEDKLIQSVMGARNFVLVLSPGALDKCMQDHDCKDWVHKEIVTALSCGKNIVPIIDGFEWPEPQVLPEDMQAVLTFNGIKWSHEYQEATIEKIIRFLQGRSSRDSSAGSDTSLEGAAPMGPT
The nature of assay [17]: viability rescue of complex I mutant cybrids, primary screen, cell-based, galactose medium, ATP luminescence (AID 1645843;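 active means z-score of at least 1.8 in each of two replicates, scored against plate mean and spread of sample wells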;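 further: positive z means more ATP and so rescue of galactose-driven cybrid death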). Particulars: complex I mutant cybrid cells, 72 h, stronger effect = higher value.
The mark [18] stands for this setting: measured here: epithelial PC-3E GFP cell survival.
The mark [19] stands for this setting: measured here: mesenchymal TEM4-18 mCherry cell survival.
The mark [20] stands for this setting: stronger effect = lower value, cell number ratio, induced over uninduced.
[21] abbreviates: measured here: relative caspase fold change +Dox/-Dox.
Where [22] appears, read: measured here: total cells with miR-34 induction, stronger effect = lower value.
Where [23] appears, read: measured here: total cells without miR-34 induction.

As a reminder, the viability is a read-out of living cells in per cent, often relative to untreated cells. For orientation: inhibition means the drop in the measured response relative to a control, in per cent.

Values joined by “and” are separate entries in the source; they are usually repeats but may differ in a detail not shown here. Equal values may be shown once. For some assays here: Entries with a potency or affinity are not part of this list. Active and inactive are the calls of the source. Unless noted, no stated cut-off is given here; in the data, active means parasite load remaining mostly below about 12% (no sharp cut-off); inactive means mostly above about 10%.

6-phosphogluconate dehydrogenase, decarboxylating (Homo sapiens), sequence (P52209 whole entry, looked up): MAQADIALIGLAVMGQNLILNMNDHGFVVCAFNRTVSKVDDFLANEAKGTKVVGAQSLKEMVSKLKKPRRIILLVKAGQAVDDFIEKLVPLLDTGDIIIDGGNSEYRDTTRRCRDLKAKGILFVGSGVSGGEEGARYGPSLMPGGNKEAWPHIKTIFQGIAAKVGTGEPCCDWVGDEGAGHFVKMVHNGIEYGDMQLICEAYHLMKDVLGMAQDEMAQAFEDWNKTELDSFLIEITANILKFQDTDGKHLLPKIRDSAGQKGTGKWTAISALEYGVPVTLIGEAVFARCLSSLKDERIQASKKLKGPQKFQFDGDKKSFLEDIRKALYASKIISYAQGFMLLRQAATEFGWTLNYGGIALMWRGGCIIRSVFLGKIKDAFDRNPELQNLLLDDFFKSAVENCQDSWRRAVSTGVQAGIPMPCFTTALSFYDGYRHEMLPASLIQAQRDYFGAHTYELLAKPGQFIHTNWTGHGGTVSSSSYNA
Mitogen-activated protein kinase 7 (Homo sapiens), sequence (Q13164 whole entry, looked up, the tested form may be a part): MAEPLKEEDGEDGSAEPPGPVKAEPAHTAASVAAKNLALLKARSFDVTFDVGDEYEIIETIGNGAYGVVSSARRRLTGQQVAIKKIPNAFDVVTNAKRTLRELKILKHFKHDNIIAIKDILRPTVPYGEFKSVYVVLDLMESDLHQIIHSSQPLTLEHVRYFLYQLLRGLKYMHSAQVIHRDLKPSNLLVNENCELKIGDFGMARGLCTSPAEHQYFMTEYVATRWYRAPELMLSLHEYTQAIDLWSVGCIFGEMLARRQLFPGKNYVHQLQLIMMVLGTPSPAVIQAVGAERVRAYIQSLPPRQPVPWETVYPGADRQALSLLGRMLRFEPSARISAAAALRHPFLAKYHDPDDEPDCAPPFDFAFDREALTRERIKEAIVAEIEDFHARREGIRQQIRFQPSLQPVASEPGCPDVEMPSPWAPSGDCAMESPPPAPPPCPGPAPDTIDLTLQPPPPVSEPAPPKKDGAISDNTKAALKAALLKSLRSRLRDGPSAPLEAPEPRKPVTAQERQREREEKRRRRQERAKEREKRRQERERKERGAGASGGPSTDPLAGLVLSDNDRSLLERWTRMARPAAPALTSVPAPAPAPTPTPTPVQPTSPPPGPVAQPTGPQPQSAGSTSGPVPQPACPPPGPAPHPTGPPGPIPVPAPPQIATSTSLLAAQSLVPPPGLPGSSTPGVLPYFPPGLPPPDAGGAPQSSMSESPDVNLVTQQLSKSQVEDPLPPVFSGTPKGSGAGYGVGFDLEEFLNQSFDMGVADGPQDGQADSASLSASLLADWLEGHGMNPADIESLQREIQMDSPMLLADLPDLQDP

In the case of `O=c1ccc2cc(O)c(O)cc2o1`, the survival in [1] was 5.75 (inactive). Also, in assay [2], the parasite load remaining is 19.5% (inactive) and 73.2% (inactive). Moreover, the viability in [2] was 92.8% and 68.7%. Moreover, the inhibition in assay [3] was 2.61% (inactive). Besides, in [4], the red/green cell ratio (normalised) is 1.16 (inactive). Besides, the figures for the normalised cell number in assay [4] (setting [18]) and in assay [4] (setting [19]) were 0.88 and 1.02, respectively. For the same compound, the fold change in assay [5] (setting [20]) is 0.832 (inactive); in [5] (setting [21]) it was 1.64. In addition, the cell count in assay [5] (setting [22]) came to 6390; in assay [5] (setting [23]), 7680. In [6], the luciferase signal was 72 AU (inactive).
For `CC(C(=O)O)c1cccc(Oc2ccccc2)c1` (stereo not given), the inhibition in assay [7] was -4.11%; in assay [3] it was 15.8% (inactive). Also, the score in assay [8] was 0.02. This compound also came in with a rescue above control in [9] of 4.41. The cytochrome c release ratio in [10] amounted to 0.68. In assay [11], this compound registered an inhibition of aggregation of 72.7%. The glutamate uptake change in assay [12] worked out at 5.16%. Further, the inclusion score in [13] was determined as 2. In addition, the aggregation suppression score in assay [14] was found to be 0.0306. The survival in assay [1] was 1.75 (inactive). Moreover, in assay [4], the red/green cell ratio (normalised) is 0.89 (inactive). The normalised cell number in assay [4] (setting [18]) worked out at 1.13; in [4] (setting [19]) it was 1. Besides, the z-score in [15] (MELAS cybrid survival, CellTiter-Glo 48 h, stronger effect = higher value) was -0.0579 (inactive) and -0.205 (inactive) and 0.473 (inactive); in assay [15] (Rieske KO mouse fibroblast survival, CellTiter-Glo 72 h), -0.141 and -0.109 and 0.281; in assay [17], 0.865 (inactive). In [16], the remaining NAD was 10 nM (inactive). Moreover, the luciferase signal in assay [6] was 72 AU (inactive).
Consider `C=Cc1c(C)/c2[n-]/c1=C\c1[n-]c(c(CC)c1C)/C=c1\[n-]c3c(c1C)C(=O)C(C(=O)[O-])C=3c1[n-]c(c(C)c1CCC(=O)[O-])\C=2.[Cu].[Na+].[Na+]` (stereo not given), for which, in [2], the parasite load remaining was 101% (inactive) and 38.1% (inactive). Moreover, the viability in assay [2] was 71.3% and 170%. Also, in assay [3], the inhibition is 37.8% (active). Moreover, in [4], the red/green cell ratio (normalised) was 0.85 (inactive). Moreover, the normalised cell number in assay [4] (setting [18]) amounted to 1.03; in assay [4] (setting [19]), 0.87. For the same compound, the fold change in [5] (setting [20]) was 0.937 (inactive); in [5] (setting [21]) it was 2.82. In addition, the results for the cell count in assay [5] (setting [22]) and in [5] (setting [23]) were 11500 and 12300, respectively.
For the compound `CCOC(=O)CCC(=O)O[C@H]1[C@H](O[C@@H]2[C@@H](C)[C@H](O[C@H]3C[C@@](C)(OC)[C@@H](O)[C@H](C)O3)[C@@H](C)C(=O)O[C@H](CC)[C@@](C)(O)[C@H](O)[C@@H](C)C(=O)[C@H](C)C[C@@]2(C)O)O[C@H](C)C[C@@H]1N(C)C`, the inhibition in assay [7] was 26.4%; in assay [3] it was -8.96% (inactive). In [8], this compound showed a score of 1.27. The compound further came in with a rescue above control in assay [9] of 16.6. In addition, in assay [10], the cytochrome c release ratio was 1.72. For the same compound, the inhibition of aggregation in assay [11] came out at 47.5%. The glutamate uptake change in [12] was -6.79%. The compound also had an inclusion score in assay [13] of 2. In assay [14], the aggregation suppression score worked out at 1.2. In [2], the parasite load remaining was 61.8% (inactive). For the same compound, the viability in [2] amounted to 170%. In addition, the red/green cell ratio (normalised) in [4] is 1.11 (inactive). Moreover, the normalised cell number worked out at 1.38 in assay [4] (setting [18]) and 1.54 in assay [4] (setting [19]). The fold change in [5] (setting [20]) was 0.87 (inactive); in assay [5] (setting [21]), 1.05. In addition, the cell count in [5] (setting [22]) came out at 11100; in [5] (setting [23]) it was 12700. Further, in [16], the remaining NAD was 10 nM (inactive). For the same compound, the luciferase signal in assay [6] is 208 AU (inactive).
Consider `C1CNCCN1`, for which the values for the inhibition in [7] and in [3] were 15.3% and 7.35% (inactive), respectively. The compound also displayed a score in assay [8] of 1.95. This compound also registered a rescue above control in assay [9] of -1.97. Also, the cytochrome c release ratio in [10] is 1.16. This compound had an inhibition of aggregation in assay [11] of 15.4%. The glutamate uptake change in assay [12] is -12.2%. In addition, the inclusion score in assay [13] turned out to be 2. The compound further came in with an aggregation suppression score in [14] of 1.67. Besides, in assay [2], the parasite load remaining was 96.9% (inactive) and 59.4% (inactive). Further, the viability in assay [2] is 74.5% and 108%. Further, in [4], the red/green cell ratio (normalised) was 1.22 (inactive). Besides, the normalised cell number was 0.8 in [4] (setting [18]) and 0.98 in [4] (setting [19]). Also, the fold change in assay [5] (setting [20]) is 0.887 (inactive); in [5] (setting [21]), 2.06. Also, the results for the cell count in assay [5] (setting [22]) and in assay [5] (setting [23]) were 11000 and 12400, respectively. Further, in assay [16], the remaining NAD was 10 nM (inactive). For the same compound, in [6], the luciferase signal was 560 AU (inactive).

These data come from PubChem BioAssay.
